Results taken from PubChem BioAssay (NCI).
Compounds without any hit were thinned out: in the full panel of roughly 83,000, 20% have a hit.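 48-hour exposure, single concentration, 96-well plates; percent growth endpoint where 0 means no net growth. Active: below 10.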 Activity calls are given as the source filed them.

Key:
Test in all cases: NCI-60 one-dose screen, 48 h (100 = growth as untreated, 0 = no growth, -100 = all killed)
Settings in all cases: 10 µM unless noted
[1] = system: T-47D breast
[2] = system: BT-549 breast
[3] = system: MDA-MB-435 melanoma
[4] = system: SW-620 colon
[5] = system: MCF7 breast
[6] = system: HCT-116 colon
[7] = system: HCC-2998 colon
[8] = system: KM12 colon

Measured: growth

O=C1/C(=C/c2cc(F)cc(F)c2)Cc2cc3c(cc21)OCO3
inactive: [1] 47.6% | [2] 35.4% | [4] 28.1% | [5] 29% | [6] 26.8% | [7] 65% | [8] 34.6%
active: [3] -44.3%

O=C(NCCNc1cc(-c2cn(-c3ccccc3)nc2-c2cccc(O)c2)ccn1)Nc1cc(C(F)(F)F)cc(C(F)(F)F)c1
active: [8] 1.09%
inactive: [1] 90.5% | [2] 99.4% | [3] 98.4% | [4] 101% | [5] 87.2% | [6] 89.5% | [7] 96.2%

O=C(N/N=C\c1ccc(F)cc1)c1ccc2nc(-c3ccc(Br)cc3)[nH]c2c1
inactive: [1] 75.6% | [2] 73.5% | [3] 40.7% | [7] 31.3% | [8] 16%
active: [4] 2.87% | [5] 9.41% | [6] -21%

Cc1ccc(Nc2nc(SC(C)C)nc(-c3ccccc3)c2C#N)cc1
inactive: [1] 88.4% | [2] 79.6% | [3] 102% | [4] 89.2% | [5] 92.3% | [6] 92.1% | [7] 88.2% | [8] 96.1%

C/C(CC1(O)C(=O)Nc2ccccc21)=N\O (stereo not drawn)
inactive: [1] 83.7% | [2] 101% | [3] 104% | [4] 94.5% | [5] 95.2% | [6] 98.1% | [7] 111% | [8] 101%

COc1cc2cc(Oc3ccc(NC(=O)c4cc(C(F)(F)F)cc(C(F)(F)F)c4)cc3)c(C)nc2cc1OCCN1CCOCC1
inactive: [1] 84.7% | [2] 71.4% | [3] 65.4% | [4] 97.2% | [5] 26.4% | [6] 11.9% | [7] 113% | [8] 73.5%

Cc1nc(/N=C(N)/N=C(\N)c2cccc(Br)c2)sc1C
inactive: [1] 56.4% | [2] 84.7% | [3] 10.8% | [4] 33% | [5] 13.2% | [6] 25.4% | [7] 64.9% | [8] 37.4%

O=C(CSc1nc2ccccc2c(=O)n1-c1ccccc1)N/N=C/c1ccc(Oc2ccc(Br)cc2)cc1
inactive: [1] 82.4% | [2] 73.1% | [3] 80.8% | [4] 29.6% | [5] 68.9% | [7] 87.1% | [8] 76.3%
active: [6] 7.81%

COc1cc(C(C)=C(c2ccc(OCCN(C)C)cc2)c2ccc(OCCN(C)C)cc2)ccc1F
inactive: [1] 93.4% | [2] 107% | [3] 108% | [4] 104% | [5] 93.8% | [6] 107% | [7] 100% | [8] 109%

COc1cccc(N2CCN(C3=C(Cl)C(=O)c4ncccc4C3=O)CC2)c1
inactive: [2] 105% | [4] 14.3% | [5] 19.1% | [7] 106% | [8] 94.5%
active: [1] -48.1% | [3] 3.36% | [6] 1.4%

CC(C)C(/C=C/c1[nH]ncc1-c1cc(Cl)ccc1O)N1CCOCC1 (stereo not drawn)
inactive: [1] 94.9% | [2] 90% | [3] 95.8% | [4] 98.4% | [5] 76.8% | [6] 89.3% | [7] 104% | [8] 99.6%

O=c1oc2ccc(-c3ccc(F)cc3F)cc2c(=O)n1-c1ccc(Br)cc1F
active: [1] 5.88%
inactive: [2] 30.9% | [3] 66.9% | [4] 79.3% | [5] 58.5% | [6] 57.3% | [7] 81.5% | [8] 61.4%

CCc1nnc(NC(=O)c2cc(-c3ccc(Cl)cc3Cl)oc2C)s1
inactive: [1] 61.7% | [2] 90.4% | [3] 90.6% | [4] 93.3% | [5] 84.9% | [6] 42.2% | [7] 111% | [8] 72.7%

O=C(/C=C/C=C/c1csc(Br)n1)NO
inactive: [1] 103% | [2] 98.4% | [3] 92.6% | [4] 103% | [5] 84.2% | [6] 95.8% | [7] 107% | [8] 93.4%

O=C(Nc1cccc(Cl)c1)Nc1nc2cc([N+](=O)[O-])ccc2o1
inactive: [1] 15.4% | [2] 67.1% | [3] 40.9% | [4] 22.3% | [5] 36.8% | [6] 26.8% | [7] 39% | [8] 26.5%

CCCCCC[n+]1ccc(SCC(=O)n2ccc3ccccc32)c2ccccc21
inactive: [1] 59.1% | [2] 73.2% | [3] 101% | [4] 92.1% | [5] 75.6% | [6] 73.2% | [7] 92.8% | [8] 84.3%
